# According to the supplement of paper PMC9794691:
# Legend:
# Experiment in all cases: area under confluence curve of osimertinib + compound combination regimen (DTP regrowth); compare to osimertinib-only DTP control AUC of the same experiment (AUC (confluence x time, arbitrary))
# H1975 = test system: H1975
# Method in brief: (§1)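 Two schedules were compared in EGFR-mutant NSCLC lines. In one, the EGFR inhibitor and a fixed-dose test compound were given together up to the persister stage (10–21 days), followed by drug-free medium. In the other, the inhibitor alone came first and the test compound second. Prism calculated the area under the IncuCyte confluence–time curve, taking the median of triplicates where these were available.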
# HCC2279 = conditions: DMSO control AUC in same experiment: 29252
# Method in brief: as §1
# HCC2935 = test system: HCC2935
# Method in brief: as §1
# HCC4006 = test system: HCC4006
# Method in brief: as §1
# HCC827 = test system: HCC827
# Method in brief: as §1
# II-18 = test system: II-18
# Method in brief: as §1
# PC9 = test system: PC9
# Method in brief: as §1
# [1] = test compound dose 1000 nM, dosing schedule: sequential, osimertinib-only DTP control AUC in same experiment: 10725, DMSO control AUC in same experiment: 30578
# [2] = test compound dose 1000 nM, dosing schedule: upfront, osimertinib-only DTP control AUC in same experiment: 10245, DMSO control AUC in same experiment: 30578
compound,measurement,setting,value
Cc1nc(Nc2ncc(C(=O)Nc3c(C)cccc3Cl)s2)cc(N2CCN(CCO)CC2)n1 [Dasatinib] + C=CC(=O)Nc1cc(Nc2nccc(-c3cn(C)c4ccccc34)n2)c(OC)cc1N(C)CCN(C)C [osimertinib],area under confluence curve,"H1975; test compound dose 100 nM, dosing schedule: upfront, osimertinib-only DTP control AUC in same experiment: 18969, DMSO control AUC in same experiment: 14522",1440
same,area under confluence curve,"HCC2279; test compound dose 100 nM, dosing schedule: upfront, osimertinib-only DTP control AUC in same experiment: 43517",15300
same,area under confluence curve,"HCC2935; test compound dose 100 nM, dosing schedule: upfront, osimertinib-only DTP control AUC in same experiment: 10360, DMSO control AUC in same experiment: 13875",3810
same,area under confluence curve,"HCC4006; test compound dose 100 nM, dosing schedule: upfront, osimertinib-only DTP control AUC in same experiment: 21234, DMSO control AUC in same experiment: 16638",4610
same,area under confluence curve,"HCC827; test compound dose 100 nM, dosing schedule: upfront, osimertinib-only DTP control AUC in same experiment: 39553, DMSO control AUC in same experiment: 30859",3890
same,area under confluence curve,"II-18; test compound dose 30 nM, dosing schedule: upfront, osimertinib-only DTP control AUC in same experiment: 13359, DMSO control AUC in same experiment: 11408",2420
COc1cc(CCc2cc(NC(=O)c3ccc(N4CC(C)NC(C)C4)cc3)n[nH]2)cc(OC)c1 (stereo not given) + C=CC(=O)Nc1cc(Nc2nccc(-c3cn(C)c4ccccc34)n2)c(OC)cc1N(C)CCN(C)C [osimertinib],area under confluence curve,"H1975; test compound dose 1000 nM, dosing schedule: sequential, osimertinib-only DTP control AUC in same experiment: 12533, DMSO control AUC in same experiment: 14522",3690
same,area under confluence curve,"H1975; test compound dose 1000 nM, dosing schedule: upfront, osimertinib-only DTP control AUC in same experiment: 18969, DMSO control AUC in same experiment: 14522",17800
same,area under confluence curve,"HCC2279; test compound dose 1000 nM, dosing schedule: sequential, osimertinib-only DTP control AUC in same experiment: 20224",10100
same,area under confluence curve,"HCC2279; test compound dose 1000 nM, dosing schedule: upfront, osimertinib-only DTP control AUC in same experiment: 43517",18500
same,area under confluence curve,"HCC2935; test compound dose 1000 nM, dosing schedule: sequential, osimertinib-only DTP control AUC in same experiment: 9121, DMSO control AUC in same experiment: 11459",9140
same,area under confluence curve,"HCC2935; test compound dose 1000 nM, dosing schedule: upfront, osimertinib-only DTP control AUC in same experiment: 12748, DMSO control AUC in same experiment: 11459",11800
same,area under confluence curve,"HCC4006; test compound dose 1000 nM, dosing schedule: sequential, osimertinib-only DTP control AUC in same experiment: 22375, DMSO control AUC in same experiment: 16794",14900
same,area under confluence curve,"HCC4006; test compound dose 1000 nM, dosing schedule: upfront, osimertinib-only DTP control AUC in same experiment: 24440, DMSO control AUC in same experiment: 16794",8920
same,area under confluence curve,"HCC827; test compound dose 1000 nM, dosing schedule: sequential, osimertinib-only DTP control AUC in same experiment: 5666, DMSO control AUC in same experiment: 43928",3350
same,area under confluence curve,"HCC827; test compound dose 1000 nM, dosing schedule: upfront, osimertinib-only DTP control AUC in same experiment: 19044, DMSO control AUC in same experiment: 43928",7760
same,area under confluence curve,"II-18; test compound dose 1000 nM, dosing schedule: sequential, osimertinib-only DTP control AUC in same experiment: 7374, DMSO control AUC in same experiment: 23373",2610
same,area under confluence curve,"II-18; test compound dose 1000 nM, dosing schedule: upfront, osimertinib-only DTP control AUC in same experiment: 15065, DMSO control AUC in same experiment: 23373",11500
NC1(C(=O)N[C@@H](CCO)c2ccc(Cl)cc2)CCN(c2nc[nH]c3nccc2-3)CC1 [Capivasertib] + C=CC(=O)Nc1cc(Nc2nccc(-c3cn(C)c4ccccc34)n2)c(OC)cc1N(C)CCN(C)C [osimertinib],area under confluence curve,"H1975; test compound dose 300 nM, dosing schedule: sequential, osimertinib-only DTP control AUC in same experiment: 9919, DMSO control AUC in same experiment: 26010",1840
same,area under confluence curve,"H1975; test compound dose 300 nM, dosing schedule: upfront, osimertinib-only DTP control AUC in same experiment: 15327, DMSO control AUC in same experiment: 26010",3990
same,area under confluence curve,"HCC2279; test compound dose 300 nM, dosing schedule: sequential, osimertinib-only DTP control AUC in same experiment: 20224",13700
same,area under confluence curve,"HCC2279; test compound dose 300 nM, dosing schedule: upfront, osimertinib-only DTP control AUC in same experiment: 43517",38900
same,area under confluence curve,"HCC2935; test compound dose 300 nM, dosing schedule: sequential, osimertinib-only DTP control AUC in same experiment: 9121, DMSO control AUC in same experiment: 11459",5940
same,area under confluence curve,"HCC2935; test compound dose 300 nM, dosing schedule: upfront, osimertinib-only DTP control AUC in same experiment: 12748, DMSO control AUC in same experiment: 11459",10300
same,area under confluence curve,"HCC4006; test compound dose 300 nM, dosing schedule: sequential, osimertinib-only DTP control AUC in same experiment: 22375, DMSO control AUC in same experiment: 16794",17000
same,area under confluence curve,"HCC4006; test compound dose 300 nM, dosing schedule: upfront, osimertinib-only DTP control AUC in same experiment: 24440, DMSO control AUC in same experiment: 16794",12500
same,area under confluence curve,"HCC827; test compound dose 300 nM, dosing schedule: sequential, osimertinib-only DTP control AUC in same experiment: 8266, DMSO control AUC in same experiment: 27404",5490
same,area under confluence curve,"HCC827; test compound dose 300 nM, dosing schedule: upfront, osimertinib-only DTP control AUC in same experiment: 13929, DMSO control AUC in same experiment: 27404",9340
same,area under confluence curve,"II-18; test compound dose 300 nM, dosing schedule: sequential, osimertinib-only DTP control AUC in same experiment: 3520, DMSO control AUC in same experiment: 13556",3590
same,area under confluence curve,"II-18; test compound dose 300 nM, dosing schedule: upfront, osimertinib-only DTP control AUC in same experiment: 6532, DMSO control AUC in same experiment: 13556",2040
Cc1[nH]nc(C(F)(F)F)c1Cc1sc2c(c1C(=O)N1C[C@](C)(O)CO1)c(=O)n(C)c(=O)n2C(C)C + C=CC(=O)Nc1cc(Nc2nccc(-c3cn(C)c4ccccc34)n2)c(OC)cc1N(C)CCN(C)C [osimertinib],area under confluence curve,PC9; [1],18600
same,area under confluence curve,PC9; [2],11200
Cc1nc2nc(C)c(O[C@@H]3CCN(c4ccc(-c5ccc(CN6CCOCC6)nn5)cc4)C3)c(C)n2n1 + C=CC(=O)Nc1cc(Nc2nccc(-c3cn(C)c4ccccc34)n2)c(OC)cc1N(C)CCN(C)C [osimertinib],area under confluence curve,PC9; [1],14600
same,area under confluence curve,PC9; [2],12400
C=CCn1c(=O)c2cnc(Nc3ccc(N4CCN(C)CC4)cc3)nc2n1-c1cccc(C(C)(C)O)n1 + C=CC(=O)Nc1cc(Nc2nccc(-c3cn(C)c4ccccc34)n2)c(OC)cc1N(C)CCN(C)C [osimertinib],area under confluence curve,"PC9; test compound dose 100 nM, dosing schedule: sequential, osimertinib-only DTP control AUC in same experiment: 15001, DMSO control AUC in same experiment: 22064",13500
same,area under confluence curve,"PC9; test compound dose 100 nM, dosing schedule: sequential, osimertinib-only DTP control AUC in same experiment: 15044, DMSO control AUC in same experiment: 30604",11300
same,area under confluence curve,"PC9; test compound dose 100 nM, dosing schedule: upfront, osimertinib-only DTP control AUC in same experiment: 20672, DMSO control AUC in same experiment: 30604",16100
same,area under confluence curve,"PC9; test compound dose 100 nM, dosing schedule: upfront, osimertinib-only DTP control AUC in same experiment: 24924, DMSO control AUC in same experiment: 22064",20200
CCc1cc2c(cc1N1CCC(N3CCOCC3)CC1)C(C)(C)c1[nH]c3cc(C#N)ccc3c1C2=O [Alectinib] + C=CC(=O)Nc1cc(Nc2nccc(-c3cn(C)c4ccccc34)n2)c(OC)cc1N(C)CCN(C)C [osimertinib],area under confluence curve,"PC9; test compound dose 1000 nM, dosing schedule: sequential, osimertinib-only DTP control AUC in same experiment: 15001, DMSO control AUC in same experiment: 22064",12500
same,area under confluence curve,"PC9; test compound dose 1000 nM, dosing schedule: upfront, osimertinib-only DTP control AUC in same experiment: 24924, DMSO control AUC in same experiment: 22064",10800
